In PubChem BioAssay (NCI) one finds growth data, which are given here for 8 compounds.

Common to all, as to test: NCI-60 one-dose screen, 48 h (100 = growth as untreated, 0 = no growth, -100 = all killed)
Experiment [1] concerns A549/ATCC NSCLC. Particulars: 10 µM unless noted.
The subject of experiment [2] is COLO 205 colon. As to conditions: 10 µM.
In experiment [3] the test system is MALME-3M melanoma. As to conditions: 10 µM unless noted.
For experiment [4], the system named is RXF 393 renal. As to conditions: 10 µM unless noted.
Experiment [5] deals with UACC-257 melanoma. As to conditions: 10 µM unless noted.
The test system of experiment [6] is HT29 colon. Particulars: 10 µM unless noted.
Experiment [7] concerns U251 CNS. Particulars: 10 µM unless noted.
Experiment [8] concerns SK-MEL-2 melanoma. As to conditions: 10 µM unless noted.
The test system of experiment [9] is SN12C renal. Particulars: 10 µM unless noted.
Experiment [10] concerns UO-31 renal. As to conditions: 10 µM unless noted.
For experiment [11], the system named is CAKI-1 renal. Particulars: 10 µM unless noted.
Experiment [12] has as its system A498 renal. As to conditions: 10 µM unless noted.
The test system of experiment [13] is HL-60(TB) leukemia. As to conditions: 10 µM unless noted.
Experiment [14] concerns OVCAR-8 ovarian. As to conditions: 10 µM unless noted.
In experiment [15] the test system is OVCAR-4 ovarian. Particulars: 10 µM unless noted.
The subject of experiment [16] is SK-OV-3 ovarian. Particulars: 10 µM unless noted.
Experiment [17] has as its system HS 578T breast. Particulars: 10 µM unless noted.
Experiment [18] has as its system T-47D breast. As to conditions: 10 µM unless noted.
Experiment [19] concerns BT-549 breast. Particulars: 10 µM.
Experiment [20] concerns MDA-MB-435 melanoma. As to conditions: 10 µM unless noted.

The panel holds about 83,000 compounds, 20% with a hit somewhere; the sample as a whole holds those more often.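 Compound tested at a single concentration for 48 hours in 96-well plates; a percent growth value below 10 was scored as active.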 A number with no mark means an inactive call. Active and inactive are the calls of the source.

As to `COc1ccc2c(c1)NC1=C(C(=O)OC1)C2c1cc(OC)c(OC)c(OC)c1` (configuration not stated), the growth in [1] is 15.6%; in [2] it was -48.5% (active); in experiment [3], 21.7%; in experiment [4], 36.7%; in [5], 62.4%; in [6] it was 1.35% (active). Moreover, the growth was 5.77% (active) in experiment [7]; 15.7% in experiment [8]; 23.1% in experiment [9]; 47.2% in experiment [10]; 25.4% in experiment [11]; -13.7% (active) in [12]. In addition, the growth in experiment [13] was -31.3% (active); in experiment [14], 15.2%; in experiment [15], 37%; in experiment [16] it was 36.9%; in experiment [17], 31%; in experiment [18] it was 25.1%. Besides, the growth is 7.12% (active) in [19] and -35.5% (active) in experiment [20].
On to `CCCC(C)(C)c1ccc2c(c1)OC(C)(C)[C@@H]1CC=C(C)C[C@@H]21`, for which the growth is 88.2% in experiment [1]; 107% in [2]; 93.6% in experiment [3]; 108% in experiment [4]; 93.1% in experiment [5]; 102% in [6]. Also, the growth in experiment [7] is 96.2%; in experiment [8] it was 94.7%; in [10] it was 79.8%; in experiment [12], 83.9%; in experiment [13], 92.7%; in experiment [14] it was 97.7%. Besides, the growth was 100% in experiment [15]; 89.2% in [16]; 100% in experiment [17]; 97.2% in experiment [18]; 97.7% in experiment [19]; 105% in experiment [20].
In the case of `O=C(CCF)c1ccc(O)cc1`, the growth in [1] is 101%; in [2] it was 105%; in [3], 108%; in experiment [4], 109%; in experiment [5], 98.2%; in [6] it was 98.2%. In addition, the growth in [7] was 106%; in experiment [8], 105%; in experiment [9] it was 100%; in experiment [10], 87%; in experiment [13] it was 99.2%; in experiment [14], 99.2%. The growth in experiment [15] is 103%; in experiment [16], 103%; in experiment [18], 102%; in [19], 110%.
On to `CNC(=O)Oc1cc(C(C)C)ccc1Sc1ccc(C(C)C)cc1OC(=O)NC`, for which the growth in experiment [1] was 64.2%; in experiment [2] it was 112%; in experiment [3], 62.7%; in experiment [4], 64.3%; in experiment [5] it was 65.5%; in experiment [6], 97.6%. In addition, the growth in experiment [7] was 46.2%; in experiment [8] it was 72.4%; in experiment [10], 65.7%; in experiment [11], 67%; in [12] it was 88.5%; in [13], 40.4%. Also, the growth in [14] is 66.9%; in [15], 80.8%; in [16], 80.1%; in [17], 67.7%; in experiment [18], 77.7%; in [19], 94.2%. Further, the growth in [20] was 4.24% (active).
Regarding `Nc1nc(N)c(-c2ccc(Cl)c(Cl)c2)c(/C=C/c2ccc(S(=O)(=O)F)cc2)n1`, the growth in experiment [1] was 81.3%; in experiment [2] it was 98.1%; in experiment [3] it was 86.9%; in [4], 90.6%; in experiment [5], 76.3%; in [6], 59.4%. Besides, the growth in experiment [7] was 89.1%; in experiment [8], 86.3%; in [9], 93.1%; in experiment [10], 74.7%; in [11], 84.4%; in experiment [12] it was 87.7%. For the same compound, the growth was 91.9% in experiment [13]; 100% in experiment [15]; 97.2% in experiment [16]; 96.1% in [18]; 94.6% in experiment [19]; 87.5% in [20].
As to `C[C@]12CCC(=O)CC1CC[C@@H]1C2CC[C@@]2(C)C1CC[C@@H]2OC(=O)CC[Se][Se]CCC(=O)O[C@H]1CCC2[C@@H]3CCC4CC(=O)CC[C@]4(C)C3CC[C@@]21C` (some centres not stated), the growth is 101% in experiment [1]; 122% in [2]; 94.2% in experiment [3]; 81.7% in [4]; 90.6% in experiment [5]; 83.1% in experiment [6]. For the same compound, the growth in [7] was 81.3%; in experiment [8], 98.4%; in experiment [9], 103%; in experiment [10], 90.5%; in experiment [11], 84.6%; in experiment [12], 84.6%. For the same compound, the growth was 9.16% (active) in experiment [13]; 83.2% in experiment [15]; 160% in [16]; 52.9% in [17]; 86.5% in experiment [18]; 96.8% in experiment [19]. Moreover, in experiment [20], the growth was 88.5%.
As to `O=C1c2ccccc2C(=O)N1[N+](=O)[O-]`, the growth was 95.4% in experiment [1]; 116% in experiment [2]; 89.4% in experiment [3]; 103% in experiment [4]; 101% in experiment [5]; 102% in [6]. Further, the growth in [7] is 93.2%; in experiment [8], 104%; in experiment [9] it was 97.2%; in experiment [10], 85.9%; in experiment [11] it was 106%; in experiment [12], 93.6%. Moreover, the growth in [13] was 113%; in experiment [14] it was 100%; in experiment [15], 109%; in experiment [16], 114%; in experiment [17] it was 106%; in experiment [19] it was 110%. Further, the growth in [20] is 110%.
For `NS(=O)(=O)c1nc[nH]c1[N+](=O)[O-]`, the growth was 113% in experiment [2]; 102% in [3]; 116% in [4]; 119% in experiment [5]; 93.1% in experiment [6]; 119% in experiment [7]. The growth is 111% in [8]; 102% in experiment [9]; 84.7% in experiment [10]; 97.7% in experiment [11]; 102% in experiment [13]; 105% in experiment [14]. Further, the growth was 105% in experiment [15]; 101% in experiment [16]; 112% in experiment [17]; 99.8% in [18]; 96.7% in experiment [19]; 115% in [20].
